# Among all 190,000 compounds or so, about 110 (0.058%) were called active. Roughly 2% stayed inconclusive and do not appear here. The list comes from a sample in which actives are over-represented; it also holds similar structures and randomly drawn compounds. Unmarked numbers belong to inactive results.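 Rule for the calls: active = fluorescent GTP binding to Rab7 beads changed by at least 20 points from the 100% baseline, either direction, mostly lower; inconclusive = compound itself probably fluorescent, or too few beads counted; inactive = the rest.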
# System: Rab7 GTPase wild type (dog), Bodipy-FL-GTP binding
# Assay: modulators of GTP binding to Rab7, primary screen, biochemical, wildtype, multiplex bead flow cytometry (AID 758);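 note: median green fluorescence of bound Bodipy-FL-GTP per Rab7 bead population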
# Details: GST-Rab7 beads, fluorescent GTP binding, at 10 µM, actives lie on both sides
row,SMILES,GTP binding activity (percent of control)
1,O=C(Cc1ccccc1)N1CCN(C2CCCCCC2)CC1,98%
2,CN(C)CCCN=Cc1c(O)n(Cc2ccco2)c(=O)[nH]c1=O,104%
3,COP(=O)(OC)C(NC(=O)c1ccc(C)cc1)C(Cl)(Cl)Cl (stereo not given),99%
4,CCOc1ccc(C2SCC(=O)Nc3c2c(C)nn3C2CCOC(C)(C)C2)cc1 (stereo not given),79% (active)
5,CCCC(C)n1[nH]c(=O)c2c1NC(=O)CSC2c1ccc(OC)c(OC)c1 (stereo not given),100%

# — PubChem BioAssay AID758 (NMMLSC, 2007)
